Experimental data reported in PubChem BioAssay.

The compounds below were run on Neuregulin-1 EGF-like domain (assay: binders of neuregulin-1 EGF-like domain, primary screen, biochemical, small-molecule microarray, 635 nm fluorescence (AID 1081;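 also: binding of the protein to compounds printed on small-molecule microarray slides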)). Details: small-molecule microarray binding, higher = more signal.

Row | SMILES | composite z-score
1 | O=C1C[C@@](C(=O)O)(c2ccc([N+](=O)[O-])cc2)[C@@H](c2ccc(CO)cc2)N1CC12CC3CC(CC(C3)C1)C2 | 1.12
2 | Cc1ccc(S[C@]2(C(=O)O)CC(=O)N(Cc3ccccc3C(F)(F)F)[C@@H]2c2ccc(CO)cc2)cc1 | 0.508
3 | COC(=O)c1ccc(OC)c(/C=C\CC(CCc2ccccc2)OC(C)=O)c1 (stereo unspecified) | -0.288
4 | C#CCNS(=O)(=O)N(C)C | 0.774
5 | O=C1CSC(c2cccc([N+](=O)[O-])c2)N1c1ccccc1 (stereo unspecified) | 0.979
6 | CCN(CC)c1ccc(N2CC=CC34O[C@@H]5/C=C\CCCOC(=O)C5[C@H]3C(=O)N(CCCCCO)[C@@H]4C2=O)cc1 (stereo partly specified) | 0.516
7 | OCc1ccc(-c2cc[n+](Cc3cccc(OC(F)(F)F)c3)cc2)cc1 | 0.946
8 | COCC1=C([C@H](O)CCc2ccccc2)[C@H](CO)[C@@H]2C(=O)N(C)C(=O)[C@@H]2C1 | 0.15
9 | COC(=O)[C@@]1(Cc2ccc(F)cc2)[C@H]2c3cc(C(=O)N(C)C)n(Cc4ccc(C)c(F)c4F)c3C[C@H]2CN1C(=O)c1ccccc1 | 1.36
10 | CCOC(=O)C[C@H]1[C@H](OC(=O)c2ccc(C(=O)c3ccccc3)cc2)[C@@H](NC(=O)C2CCCCC2)c2cc(OCCCO)ccc2N1C(=O)Cc1ccc(OC)cc1 | 0.207
11 | CCCN1C(=O)[C@@]2(Cc3ccccc3)N=C(c3ccc(OCCCO)cc3)O[C@H]2c2ccccc21 | 1.12
12 | O=C1C2C=CC(C(O)c3ccccn3)N(Nc3ccccc3)C2C(=O)N1c1ccccc1 (stereo unspecified) | 1.03
13 | COc1cc(C(O)C2C=CC3C(=O)N(C)C(=O)C3N2NC(=O)OC(C)(C)C)cc(OC)c1OC (stereo unspecified) | 1.38
14 | COCC(=C=CC[C@@H](O)c1ccccc1OCCO)C[C@@H](O)c1ccccn1 | 1.2
15 | C[N+](C)(C)CCCC[C@@H]1NC(=O)[C@@H]2C[C@H](C(=O)O)[C@H](c3cccc(OCCO)c3)N2C1=O | 1.1
16 | C=CCC(OC(C)=O)[C@@H]1[C@@H](N(Cc2ccc(-c3cccc(C(F)(F)F)c3)o2)C(=O)c2cccc3ccccc23)c2cc(OCCCO)ccc2N1C(=O)c1ccc(-c2ccccc2)cc1 (stereo partly specified) | -0.908
17 | COCCCNC(=O)[C@@]1(C)c2ccccc2C(=O)N(c2ccc(C)cn2)[C@H]1c1ccc(CO)cc1 | 0.632
18 | COCCCNC(=O)[C@@]1(Cc2ccccc2CN=[N+]=[N-])N=C(c2ccc(OCCCO)cc2)O[C@H]1c1ccccc1N=[N+]=[N-] | 1.05

Row | SMILES | composite z-score
19 | CC1(C)[C@@H]2CC(C(O)C3C=CC4C(=O)N(c5ccccc5)C(=O)C4N3Nc3ccccc3F)=C[C@@H]1C2 (stereo partly specified) | 1.14
20 | CCOC(=O)C[C@H]1[C@H](OC(=O)Cc2ccc3c(c2)OCO3)[C@@H](NC(=O)c2ccccc2)c2cc(OCCCO)ccc2N1C(=O)c1ccc2ccccc2n1 | 0.55
21 | C=CC[C@]1(C(=O)NCC(O)CO)N=C(c2ccc(OCCCO)cc2)O[C@H]1c1ccccc1N=[N+]=[N-] (stereo partly specified) | 1.11
22 | C=C(COC)C(=O)CC[C@H](OC(=O)c1ccccc1-c1ccccc1C(=O)O)c1ccc(OCCO)cc1 | 1.11
23 | COC(=O)[C@@]1(Cc2ccc(OC)cc2)[C@H]2c3cc(C(=O)N(C)C)n(Cc4cc(F)c(F)c(F)c4)c3C[C@H]2CN1C(=O)c1ccccc1 | 1.08
24 | C=CCC(OC(C)=O)[C@@H]1[C@@H](N(Cc2ccc(-c3ccccc3)cc2)C(=O)Cc2ccc(OC)cc2)c2cc(OCCCO)ccc2N1C(=O)c1ccc(-c2ccccc2)cc1 (stereo partly specified) | 0.0056
25 | COc1ccc(CCNC(=O)[C@@H]2c3ccccc3C(=O)N(Cc3ccccc3)[C@H]2c2ccc(CO)cc2)cc1 | 1.2
26 | COC(=O)C(CC#Cc1ccc2c(c1)[C@]1(C(=O)N2)[C@H](c2ccccc2OCCO)N2[C@H](c3ccccc3)[C@H](c3ccccc3)OC(=O)[C@H]2[C@@H]1C(=O)Nc1nc2ccccc2s1)C(=O)OC | 1.26
27 | COc1cc2c(cc1OC)CN(C(=O)[C@@H]1[C@H]3C(=O)O[C@H](c4ccccc4)[C@H](c4ccccc4)N3[C@H](c3ccc(OCCO)cc3)[C@@]13C(=O)Nc1ccc(C#CCCO)cc13)CC2 | 1.27
28 | C[N+](C)(C)CCCCCCNC(=O)[C@H]1C[C@H]2C(=O)N3CCC[C@H]3C(=O)N2[C@H]1c1cccc(OCCO)c1 | 1.42
29 | C=C(C(=O)CC[C@H](OC(=O)c1cccnc1)c1ccc(OCCO)cc1)C(C)C | 1.2
30 | C=C(COC)C(=O)CC[C@H](OC(=O)c1ccccc1-c1ccccc1C(=O)O)c1ccc(CO)o1 | 1.33
31 | COC(=O)[C@@]1(Cc2ccccc2)[C@H]2c3cc(C(=O)N4CCCC4)n(Cc4ccc(OC(F)(F)F)cc4)c3C[C@H]2CN1C(=O)c1ccccc1 | 1.18
32 | CO[C@H]1O[C@H](CO)[C@@H](OC(=O)c2ccc(Br)cc2)[C@@H]2OC(=O)[C@H](Cc3cccc(Br)c3)C/C=C/C[C@@H](Cc3cccc(Br)c3)C(=O)O[C@@H]12 | 1.06
33 | Cc1ccc(N2C(=O)c3ccccc3[C@](C)(C(=O)NC(C)C)[C@@H]2c2ccc(CO)cc2)nc1 | 0.787
34 | NC(=O)[C@@H]1[C@H]2C(=O)O[C@H](c3ccccc3)[C@H](c3ccccc3)N2[C@H](c2ccccc2OCCO)[C@@]12C(=O)Nc1ccc(C#CCCO)cc12 | 0.0434
35 | O=C1O[C@H](c2ccccc2)[C@H](c2ccccc2)N2[C@H]1[C@@H](C(=O)N1CCN(c3ncccn3)CC1)[C@]1(C(=O)Nc3ccc(C#CCCO)cc31)[C@H]2c1ccc(OCCO)cc1 | 0.995
36 | CCCC=C(CCC)[C@@H](NS(=O)(=O)c1cccc2cccnc12)c1ccc(C(=O)OC)cc1 | 0.83
